Measurements reported in the antibiotic and cytotoxicity screens of Wong et al. (2023).
In all, about 39,000 compounds went through this assay and about 3,300 (8.5%) were called active. The sample as a whole holds a higher share of actives than the screen did.

System: HepG2
Experiment: cytotoxicity call (relative viability < 0.9)
Details: 10 µM

| SMILES | cytotoxicity call |
| --- | --- |
| O=C(C[C@H]1C[C@@H]2c3cc(NS(=O)(=O)c4ccc(F)cc4)ccc3O[C@@H]2[C@H](CO)O1)NCc1ccccc1 | inactive |
| C[C@H](CO)N1C[C@H](C)[C@H](CN(C)S(=O)(=O)c2ccc(F)cc2)Oc2c(NC(=O)c3cnccn3)cccc2C1=O | inactive |
| C[C@H](CO)N1C[C@H](C)[C@@H](CN(C)Cc2ccc(F)cc2)Oc2cc(C#CC(C)(C)O)ccc2S1(=O)=O | inactive |
| CC(O)C(=O)[O-].[NH4+] (stereo unspecified) | inactive |
| COc1ccc(NC(=O)N(C)C[C@@H]2OCCCC[C@H](C)Oc3ccc(NS(=O)(=O)c4ccc(Cl)cc4)cc3C(=O)N([C@H](C)CO)C[C@@H]2C)cc1 | inactive |
| C[C@H](CO)N1C[C@H](C)[C@@H](CN(C)C(=O)Nc2ccccc2)Oc2ccc(NC(=O)Nc3cccc4ccccc34)cc2C1=O | inactive |
| C[C@@H]1CCCCO[C@H](CN(C)Cc2ccc(C(F)(F)F)cc2)[C@H](C)CN([C@@H](C)CO)C(=O)c2cc(NS(=O)(=O)c3ccc(F)cc3)ccc2O1 | inactive |
| CC(=O)n1cc([C@@H]2C=C(C(=O)N3CCN(Cc4ccc5c(c4)OCO5)CC3)O[C@H](OCc3ccc(COC(=O)NCCCCCC(=O)NO)cc3)C2)c2ccccc21 | inactive |
| CC(C)N1C[C@H](C)[C@@H](CN(C)Cc2ccc(Oc3ccccc3)cc2)Oc2c(NC(=O)C3CCN(C)CC3)cccc2C1=O | active |
| C[C@@H]1CCCCO[C@H](CN(C)C(=O)C2CCCCC2)[C@@H](C)CN([C@@H](C)CO)C(=O)c2cc(NS(=O)(=O)c3ccc(F)cc3)ccc2O1 | inactive |
| O=C(C[C@H]1CC[C@@H]2[C@H](COC[C@@H](O)CN2S(=O)(=O)c2ccc(Oc3ccccc3)cc2)O1)NCCN1CCCCC1 | inactive |
| C[C@H]1CN([C@@H](C)CO)C(=O)Cc2cc(NC(=O)Nc3ccc(F)cc3)ccc2O[C@@H]1CN(C)Cc1ccc(C(F)(F)F)cc1 | inactive |
| CCC(=O)Nc1ccc2ccccc2c1 | inactive |
| O=C(C[C@@H]1C=C[C@@H](NC(=O)CN2CCOCC2)[C@H](CO)O1)NCCc1ccccc1 | inactive |
| CO[C@@H](CN(C)S(=O)(=O)c1cn(C)cn1)[C@H](C)CN(C(=O)Nc1ccc(C(F)(F)F)cc1)[C@@H](C)CO | inactive |
| CN(C)CC#Cc1ccc([C@@H]2[C@H](CO)N3CCCCN(C(=O)CN(C)C)C[C@@H]23)cc1 | inactive |
| C[C@@H]1CCCCO[C@H](CN(C)Cc2ccc3c(c2)OCO3)[C@@H](C)CN([C@@H](C)CO)C(=O)c2cc(NC(=O)Nc3ccccc3)ccc2O1 | inactive |
| C[C@H]1CN([C@@H](C)CO)C(=O)c2cc(NC(=O)CCC(F)(F)F)ccc2O[C@@H]1CN(C)Cc1ccc(C(F)(F)F)cc1 | inactive |
| COc1ccc(S(=O)(=O)Nc2ccc3c(c2)C(=O)N([C@H](C)CO)C[C@@H](C)[C@H](CN(C)Cc2ccccc2)OCCCC[C@H](C)O3)cc1 | inactive |
| COC1=C(N)C(=O)c2nc(-c3nc(C(=O)O)c(C)c(-c4ccc(OC)c(OC)c4O)c3N)ccc2C1=O | active |
| C[C@H]1CCCCO[C@@H](CN(C)S(=O)(=O)c2ccc(Cl)cc2)[C@@H](C)CN([C@@H](C)CO)C(=O)c2cc(NS(=O)(=O)c3ccc(F)cc3)ccc2O1 | inactive |
| OCc1c[nH]c2ccccc12 | active |
| Cc1noc(C)c1NC(=O)N(C)C[C@@H]1Oc2ccc(NC(=O)c3ccncc3)cc2CC(=O)N([C@H](C)CO)C[C@@H]1C | inactive |
| C[C@H]1CN([C@@H](C)CO)C(=O)c2cc(NC(=O)CCN3CCOCC3)ccc2O[C@@H]1CN(C)S(=O)(=O)c1cn(C)cn1 | inactive |

| SMILES | cytotoxicity call |
| --- | --- |
| C[C@@H]1CN([C@H](C)CO)C(=O)Cc2cc(NC(=O)Cc3ccccc3)ccc2O[C@H]1CN(C)Cc1ccc(-c2ccccc2)cc1 | inactive |
| O=c1[nH]nc(Br)c(=O)[nH]1 | inactive |
| CN1C[C@]2(CCN(C(=O)c3cn(CCN4CCNCC4)nn3)C2)OC1=O | inactive |
| COc1ccc(S(=O)(=O)Nc2ccc3c(c2)C(=O)N([C@@H](C)CO)C[C@@H](C)[C@@H](CN(C)Cc2ccc(Cl)c(Cl)c2)OCCCC[C@@H](C)O3)cc1 | active |
| COc1ccc(S(=O)(=O)Nc2cccc3c2O[C@H](CN(C)Cc2ccc(-c4ccccc4)cc2)[C@H](C)CN([C@@H](C)CO)C3=O)cc1 | inactive |
| C[C@@H]1CCCCO[C@H](CN(C)Cc2ccccc2)[C@H](C)CN([C@H](C)CO)C(=O)c2cc(NS(=O)(=O)c3ccc(Cl)cc3)ccc2O1 | active |
| Cc1ccc(S(=O)(=O)N(C)C[C@H]2OCCCC[C@H](C)Oc3ccc(NS(=O)(=O)c4ccc(F)cc4)cc3C(=O)N([C@H](C)CO)C[C@H]2C)cc1 | inactive |
| COc1ccc2c3c([nH]c2c1)[C@@H](CO)N(C[C@]13CN(Cc2nccs2)C1)S(=O)(=O)c1ccc(cc1)C | inactive |
| C[C@H]1CN([C@@H](C)CO)C(=O)Cc2cc(NC(=O)Nc3cccc(C(F)(F)F)c3)ccc2O[C@H]1CN(C)S(=O)(=O)c1ccc(Cl)cc1 | active |
| C[C@H](CO)N1C[C@H](C)[C@@H](CN(C)Cc2ccc(-c3ccccc3)cc2)Oc2ccc(NC(=O)c3ccncc3)cc2CC1=O | inactive |
| C[C@H](CO)N1C[C@H](C)[C@H](CN(C)Cc2ccc(-c3ccccc3)cc2)Oc2ccc(NC(=O)Nc3cccc4ccccc34)cc2C1=O | active |
| C[C@@H]1CN([C@H](C)CO)C(=O)Cc2cc(NC(=O)CCN3CCOCC3)ccc2O[C@@H]1CN(C)CC1CC1 | inactive |
| C[C@@H]1CN([C@H](C)CO)C(=O)c2cccc(NC(=O)Nc3cccc4ccccc34)c2O[C@@H]1CN(C)C(=O)NC1CCCCC1 | inactive |
| C[C@H]1CCCCO[C@H](CN(C)Cc2ccc3c(c2)OCO3)[C@@H](C)CN([C@@H](C)CO)C(=O)c2cc(NC(=O)C3CCCCC3)ccc2O1 | inactive |
| COCC(=O)Nc1ccc2c(c1)OC[C@@H](C)N(Cc1ccccc1F)C[C@@H](C)[C@H](OC)CN(C)C2=O | inactive |
| CN(C)CC(=O)N1[C@@H](CO)[C@H](c2ccc(C3=CCCC3)cc2)C12CN(S(=O)(=O)Cc1ccccc1)C2 | inactive |
| O=c1[nH]c(=O)c2cc(Br)ccc2[nH]1 | active |
| COc1ccccc1OC[C@@H](O)CO | inactive |
| C[C@@H]1CN([C@H](C)CO)C(=O)c2cc(NC(=O)CCC(F)(F)F)ccc2O[C@@H](C)CCCCO[C@H]1CN(C)Cc1ccc(Cl)c(Cl)c1 | active |
| C[C@@H](Oc1ccccc1)c1ccn[nH]1 | inactive |
| Cc1noc(C)c1S(=O)(=O)Nc1ccc2c(c1)C(=O)N([C@H](C)CO)C[C@@H](C)[C@H](CN(C)C)OCCCC[C@@H](C)O2 | inactive |
| CCC(C)C(=O)OC1CC(O)C=C2C=CC(C)C(CCC(O)CC(O)CC(=O)[O-])C21.[Na+] (stereo unspecified) | inactive |
| Cn1cc(CO)cn1 | inactive |
| COc1ccc(C=Cc2cc(O)cc(O[C@@H]3O[C@H](CO)[C@@H](O)[C@H](O)[C@H]3O)c2)cc1 | inactive |

| SMILES | cytotoxicity call |
| --- | --- |
| Cc1noc(C)c1S(=O)(=O)Nc1ccc2c(c1)C(=O)N([C@@H](C)CO)C[C@H](C)[C@H](CN(C)Cc1ccc(-c3ccccc3)cc1)O2 | inactive |
| C[C@H]1CCCCO[C@H](CN(C)C(=O)c2ccccc2)[C@@H](C)CN([C@@H](C)CO)C(=O)c2cc(NC(=O)Nc3ccc(C(F)(F)F)cc3)ccc2O1 | inactive |
| C[C@@H]1CN([C@@H](C)CO)C(=O)c2cc(NC(=O)NC3CCCCC3)ccc2O[C@H]1CN(C)Cc1ccc(Oc2ccccc2)cc1 | inactive |
| COc1ccc(S(=O)(=O)Nc2ccc3c(c2)CC(=O)N([C@@H](C)CO)C[C@@H](C)[C@@H](CN(C)CC2CC2)O3)cc1 | inactive |
| Cc1cccc(NC(=O)Nc2ccc3c(c2)C(=O)N(C)[C@H]2CC[C@H](CC(=O)NCc4ccccc4Cl)O[C@H]2CO3)c1 | inactive |
| Nc1ccn[nH]1 | inactive |
| COc1ccc(S(=O)(=O)N(C)C[C@@H]2Oc3ccc(NC(=O)NC(C)C)cc3CC(=O)N([C@@H](C)CO)C[C@H]2C)cc1 | inactive |
| C[C@H](CO)N1C[C@H](C)[C@H](CN(C)Cc2cccc(C(F)(F)F)c2)Oc2ncc(-c3cccc(C(F)(F)F)c3)cc2C1=O | inactive |
| C[C@@H]1CN([C@@H](C)CO)C(=O)c2cc(NC(=O)Cn3cnnn3)ccc2O[C@H]1CN(C)Cc1ccc(-c2ccccc2)cc1 | inactive |
| C[C@H](CO)N1C[C@H](C)[C@@H](CN(C)S(=O)(=O)c2cn(C)cn2)OCCCC[C@H](C)Oc2ccc(NC(=O)CCCN(C)C)cc2C1=O | inactive |
| Fc1ccccc1[C@H]1Nc2ccc3ccccc3c2[C@H]2C=CC[C@@H]21 | inactive |
| C[C@@H]1CN([C@@H](C)CO)C(=O)Cc2cc(NS(=O)(=O)c3ccc(F)cc3)ccc2O[C@@H]1CN(C)Cc1ccc(Cl)c(Cl)c1 | active |
| C[C@H](CO)N1C[C@H](C)[C@H](CN(C)Cc2ccc(Cl)c(Cl)c2)Oc2c(NC(=O)Nc3ccc(C(F)(F)F)cc3)cccc2C1=O | inactive |
| C[C@H]1CN([C@@H](C)CO)C(=O)c2cc(NC(=O)CCCN(C)C)ccc2O[C@@H]1CN(C)Cc1ccc(Oc2ccccc2)cc1 | active |
| Cc1ccc2sc(N(CCCN(C)C)C(=O)c3ccc(S(=O)(=O)N(C)Cc4ccccc4)cc3)nc2c1C | active |
| COC(=O)[C@@H](Cc1ccccc1)N[C@H](/C=C/C1CC1)[C@@H](O)CCn1cc(-c2ccc(C(=O)NO)cc2)nn1 | active |
| Cc1ccc(S(=O)(=O)Nc2ccc3c(c2)C(=O)N([C@@H](C)CO)C[C@@H](C)[C@@H](CN(C)C(=O)Nc2ccc(F)cc2)OCCCC[C@@H](C)O3)cc1 | inactive |
| C[C@@H]1CN([C@@H](C)CO)C(=O)Cc2cc(NS(=O)(=O)c3cccs3)ccc2O[C@@H]1CN(C)S(=O)(=O)c1cn(C)cn1 | inactive |
| C[C@@H]1CCCCO[C@@H](CN(C)Cc2ccccc2)[C@@H](C)CN([C@H](C)CO)C(=O)c2cc(NC(=O)Nc3cccc4ccccc34)ccc2O1 | inactive |
| C[C@H]1CN([C@@H](C)CO)C(=O)c2cccc(NC(=O)Nc3ccc(C(F)(F)F)cc3)c2O[C@H]1CN(C)C(=O)Nc1cccc2ccccc12 | inactive |
| Cc1ccc(S[C@]2(C(=O)NCC(C)C)CC(=O)N(Cc3cc(C(F)(F)F)cc(C(F)(F)F)c3)[C@@H]2c2ccc(CO)cc2I)cc1 | inactive |
| O=C(O)CN1CCCCCC1=O | inactive |
| C[C@@H]1CN([C@H](C)CO)C(=O)c2cc(NC(=O)c3ccncc3)ccc2O[C@H]1CN(C)Cc1ccc(-c2ccccc2)cc1 | active |
